PubChem BioAssay AID1159580 (chemical genetic matrix, 2015)
Among all 5,500 compounds or so, about 2,000 (36%) were called active. About 18% were inconclusive and are not listed. Rule as the data show it: active = normalized growth mostly below about 0.91 (no sharp cut-off); inconclusive = no clear call, values can overlap the other calls; inactive = mostly above about 0.92. The list shows a part of the results.

Experiment: chemical genetic growth profiling, strain panel (AID 1159580);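 also: tested at 20 µM; growth read once vehicle control cultures reached saturation at 30 °C; 1 = growth at the plate median or of vehicle wells; lower values mean less growth of the strain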
Details: growth OD

Measured: normalized growth

O=c1[nH]cnc2nc[nH]c12
inactive: S. cerevisiae deletion strains, locus YJR066W, strain TOR1, stronger effect = lower value 0.979 | S. cerevisiae deletion strains, locus YJR075W, strain HOC1, stronger effect = lower value 1.01 | S. cerevisiae deletion strains, locus YKL009W, strain mrt4, stronger effect = lower value 0.974 | S. cerevisiae deletion strains, locus YKL068W, stronger effect = lower value 1.02 | S. cerevisiae deletion strains, locus YKL085W, strain MDH1 (second series), stronger effect = lower value 0.984 | S. cerevisiae deletion strains, locus YKL085W, strain MDH1, stronger effect = lower value 0.984 | S. cerevisiae deletion strains, locus YKL160W, strain elf1, stronger effect = lower value 1.01 | S. cerevisiae deletion strains, locus YKR001C, strain vps1, stronger effect = lower value 0.975 | S. cerevisiae deletion strains, locus YKR026C, strain gcn3, stronger effect = lower value 1.02 | S. cerevisiae deletion strains, locus YKR091W, strain srl3, stronger effect = lower value 1.02 | S. cerevisiae deletion strains, locus YLL001W, strain dnm1, stronger effect = lower value 1.01 | S. cerevisiae deletion strains, locus YLL026W, stronger effect = lower value 1.02 | S. cerevisiae deletion strains, locus YLL041C, strain sdh2, stronger effect = lower value 1.02 | S. cerevisiae deletion strains, locus YLR027C, strain aat2, stronger effect = lower value 1.01 | S. cerevisiae deletion strains, locus YLR039C, strain RIC1, stronger effect = lower value 1.01 | S. cerevisiae deletion strains, locus YLR058C, strain SHM2, stronger effect = lower value 1 | S. cerevisiae deletion strains, locus YLR102C, strain apc9, stronger effect = lower value 0.979 | S. cerevisiae deletion strains, locus YLR113W, strain HOG1, stronger effect = lower value 1.01 | S. cerevisiae deletion strains, locus YLR221C, strain rsa3, stronger effect = lower value 1.02 | S. cerevisiae deletion strains, locus YLR258W, strain gsy2, stronger effect = lower value 1.01 | S. cerevisiae deletion strains, locus YLR262C, strain YPT6 (second series), stronger effect = lower value 1.02 | S. cerevisiae deletion strains, locus YLR262C, strain YPT6, stronger effect = lower value 0.991 | S. cerevisiae deletion strains, locus YLR268W, strain sec22, stronger effect = lower value 0.971 | S. cerevisiae deletion strains, locus YLR320W, strain mms22, stronger effect = lower value 1.03 | S. cerevisiae deletion strains, locus YLR330W, strain CHS5, stronger effect = lower value 0.998 | S. cerevisiae deletion strains, locus YLR342W, strain FKS1 (second series), stronger effect = lower value 0.975 | S. cerevisiae deletion strains, locus YLR342W, strain FKS1, stronger effect = lower value 1.02 | S. cerevisiae deletion strains, locus YLR357W, strain rsc2, stronger effect = lower value 1.04 | S. cerevisiae deletion strains, locus YLR370C, strain arc18, stronger effect = lower value 1 | S. cerevisiae deletion strains, locus YLR371W, strain rom2, stronger effect = lower value 0.962 | S. cerevisiae deletion strains, locus YLR384C, strain iki3, stronger effect = lower value 1 | S. cerevisiae deletion strains, locus YLR418C, strain cdc73, stronger effect = lower value 0.994 | S. cerevisiae deletion strains, locus YML016C, strain PPZ1, stronger effect = lower value 0.995 | S. cerevisiae deletion strains, locus YML032C, strain rad52, stronger effect = lower value 0.988 | S. cerevisiae deletion strains, locus YML120C, strain ndi1, stronger effect = lower value 1.01 | S. cerevisiae deletion strains, locus YML124C, strain tub3, stronger effect = lower value 0.978 | S. cerevisiae deletion strains, locus YMR058W, strain fet3, stronger effect = lower value 1.02 | S. cerevisiae deletion strains, locus YMR078C, strain ctf18, stronger effect = lower value 0.997 | S. cerevisiae deletion strains, locus YMR125W, strain sto1, stronger effect = lower value 1.01 | S. cerevisiae deletion strains, locus YMR129W, stronger effect = lower value 1.01 | S. cerevisiae deletion strains, locus YMR205C, strain PFK2, stronger effect = lower value 1.02 | S. cerevisiae deletion strains, locus YMR223W, strain ubp8, stronger effect = lower value 0.985 | S. cerevisiae deletion strains, locus YMR231W, strain pep5, stronger effect = lower value 0.987 | S. cerevisiae deletion strains, locus YMR263W, strain SAP30, stronger effect = lower value 0.999 | S. cerevisiae deletion strains, locus YMR307W, strain GAS1, stronger effect = lower value 1.02 | S. cerevisiae deletion strains, locus YNL067W, strain RPL9B, stronger effect = lower value 1.02 | S. cerevisiae deletion strains, locus YNL071W, strain lat1, stronger effect = lower value 1.01 | S. cerevisiae deletion strains, locus YNL153C, strain GIM3, stronger effect = lower value 1.02 | S. cerevisiae deletion strains, locus YNL183C, strain NPR1, stronger effect = lower value 0.978 | S. cerevisiae deletion strains, locus YNL209W, strain ssb2, stronger effect = lower value 1.02 | S. cerevisiae deletion strains, locus YNL233W, strain BNI4, stronger effect = lower value 0.999 | S. cerevisiae deletion strains, locus YNL248C, strain rpa49, stronger effect = lower value 1.02 | S. cerevisiae deletion strains, locus YNL250W, strain rad50, stronger effect = lower value 0.977 | S. cerevisiae deletion strains, locus YNL271C, strain bni1, stronger effect = lower value 0.978 | S. cerevisiae deletion strains, locus YNL298W, strain CLA4, stronger effect = lower value 1 | S. cerevisiae deletion strains, locus YNL307C, strain MCK1, stronger effect = lower value 0.982 | S. cerevisiae deletion strains, locus YNL322C, strain KRE1 (second series), stronger effect = lower value 1.02 | S. cerevisiae deletion strains, locus YNL322C, strain KRE1, stronger effect = lower value 1.01 | S. cerevisiae deletion strains, locus YNR049C, strain mso1, stronger effect = lower value 1.03 | S. cerevisiae deletion strains, locus YNR052C, strain pop2, stronger effect = lower value 0.978 | S. cerevisiae deletion strains, locus YOL012C, strain htz1 1.01 | S. cerevisiae deletion strains, locus YOL147C, strain pex11, stronger effect = lower value 0.98 | S. cerevisiae deletion strains, locus YOR001W, strain rrp6, stronger effect = lower value 1.02 | S. cerevisiae deletion strains, locus YOR061W, strain CKA2, stronger effect = lower value 0.99 | S. cerevisiae deletion strains, locus YOR069W, strain VPS5, stronger effect = lower value 0.988 | S. cerevisiae deletion strains, locus YOR070C, strain gyp1, stronger effect = lower value 1.01 | S. cerevisiae deletion strains, locus YOR080W, strain dia2, stronger effect = lower value 1.03 | S. cerevisiae deletion strains, locus YOR083W, strain WHI5, stronger effect = lower value 1.01 | S. cerevisiae deletion strains, locus YOR106W, strain vam3, stronger effect = lower value 1.01 | S. cerevisiae deletion strains, locus YOR136W, strain idh2, stronger effect = lower value 0.973 | S. cerevisiae deletion strains, locus YOR144C, strain elg1, stronger effect = lower value 0.989 | S. cerevisiae deletion strains, locus YOR184W, strain ser1, stronger effect = lower value 0.98 | S. cerevisiae deletion strains, locus YOR231W, strain MKK1, stronger effect = lower value 1.02 | S. cerevisiae deletion strains, locus YOR265W, strain rbl2, stronger effect = lower value 1.03 | S. cerevisiae deletion strains, locus YOR270C, strain vph1, stronger effect = lower value 1.11 | S. cerevisiae deletion strains, locus YOR290C, strain snf2, stronger effect = lower value 1 | S. cerevisiae deletion strains, locus YOR316C, strain cot1, stronger effect = lower value 0.989 | S. cerevisiae deletion strains, locus YPL051W, strain arl3, stronger effect = lower value 1.03 | S. cerevisiae deletion strains, locus YPL055C, strain LGE1, stronger effect = lower value 1.03 | S. cerevisiae deletion strains, locus YPL078C, strain atp4, stronger effect = lower value 1.02 | S. cerevisiae deletion strains, locus YPL106C, strain sse1, stronger effect = lower value 0.994 | S. cerevisiae deletion strains, locus YPL240C, strain hsp82, stronger effect = lower value 1.01 | S. cerevisiae deletion strains, locus YPL256C, strain CLN2, stronger effect = lower value 0.996 | S. cerevisiae deletion strains, locus YPR119W, strain clb2, stronger effect = lower value 0.99 | S. cerevisiae deletion strains, locus YPR141C, strain kar3, stronger effect = lower value 0.977 | S. cerevisiae deletion strains, locus YPR163C, strain tif3, stronger effect = lower value 0.988 | S. cerevisiae deletion strains, locus YPR167C, strain met16, stronger effect = lower value 0.965 | S. cerevisiae deletion strains, strain wtn01, stronger effect = lower value 0.975 | S. cerevisiae strains, strain wild type, stronger effect = lower value 1
